IkB signaling – IkB pathway inhibition in ABC-DLBCL cells; ABC-DLBCL IkBa-CBG/CBR dual luciferase ratio, 4 h; response scale: scaled: untreated 0%, proteasome inhibitor 100%; Potency, µM (series often up to 57.1 µM), for the others: top-dose IkBa stabilization activation; hit rate 0.04% among 110,000; AID 445; active = well fitted curve in the direction sought with a large enough effect in the signal ratio, not every such curve was filed as active; inconclusive = small, poorly fitted or top-dose-only effect, or a change in a side signal; the % refers to the signal ratio;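 also: the direction sought is a rising ratio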
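Curves were fitted separately to fusion (green), unfused (red) and ratio luminescence, then classed by r2, magnitude and activity. Cells: OCI-Ly3, 4 h compound plus doxycycline at 37C; 10 uM MG-132 defined full response.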
TSHR ag – TSH receptor (human) agonism; P16473; HEK293-CNG-TSHR cells (CNG channel as cAMP sensor), membrane potential dye, cAMP; Potency, µM (doses to about 57.1 µM), without a hit: at the highest dose activation, hits mostly activators; hit rate 0.48% among 73,000; AID 926; active = well fitted activation curve with a large enough effect in the main read-out, with a control signal flat, not every such curve was filed as active; inconclusive = small, poorly fitted or top-dose-only effect, or a change in a side signal; inactive = no such curve, though single readings can be large or run the other way; % of control where 0% means no effect;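 also: the control signal comes from parental cells without the receptor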
Target sequence (P16473 whole entry, looked up): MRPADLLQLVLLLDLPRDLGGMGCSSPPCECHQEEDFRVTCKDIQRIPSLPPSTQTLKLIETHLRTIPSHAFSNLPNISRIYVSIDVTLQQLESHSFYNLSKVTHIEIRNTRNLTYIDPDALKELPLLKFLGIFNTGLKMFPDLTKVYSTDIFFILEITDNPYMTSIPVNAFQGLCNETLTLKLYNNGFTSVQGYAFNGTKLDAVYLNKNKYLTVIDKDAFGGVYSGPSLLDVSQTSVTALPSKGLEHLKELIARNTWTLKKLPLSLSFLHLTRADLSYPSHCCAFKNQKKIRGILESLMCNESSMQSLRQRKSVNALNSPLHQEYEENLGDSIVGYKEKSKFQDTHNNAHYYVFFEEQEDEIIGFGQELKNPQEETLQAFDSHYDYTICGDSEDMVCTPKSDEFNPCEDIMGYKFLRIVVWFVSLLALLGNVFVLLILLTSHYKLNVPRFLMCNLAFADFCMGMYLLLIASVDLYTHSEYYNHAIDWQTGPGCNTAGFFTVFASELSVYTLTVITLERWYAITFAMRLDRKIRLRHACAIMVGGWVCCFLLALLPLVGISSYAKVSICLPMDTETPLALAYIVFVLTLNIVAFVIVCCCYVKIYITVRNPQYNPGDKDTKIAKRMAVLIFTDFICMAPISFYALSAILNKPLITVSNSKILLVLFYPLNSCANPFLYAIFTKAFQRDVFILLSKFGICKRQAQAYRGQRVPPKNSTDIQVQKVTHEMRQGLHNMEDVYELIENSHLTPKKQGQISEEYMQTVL
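HEK 293 cells stably expressing TSHR and a cAMP-gated CNG channel; parental CNG-only cells as counterscreen. Cells preloaded 60 min with membrane potential dye plus 100 uM RO 20-1724, then compound 30 min; fluorescence read at 590 nm.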
CRE Fsk mod – CRE-bla signaling modulation under forskolin stimulation. hit rate 2.5% among 71,000. Potency, µM (titrated, usually from 38.2 µM), without a hit: at the highest dose activity change, negative = inhibition, usual class: activators. CHO CRE-bla reporter (cAMP response element driving beta-lactamase), forskolin EC10, beta-lactamase ratio; active = well fitted activation curve with a large enough effect in the signal ratio, with a control signal flat, not every such curve was filed as active; inconclusive = small, poorly fitted or top-dose-only effect, or effect the other way, or a change in a side signal; the % refers to the signal ratio; also: % of control where 0% means no effect
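Modulation of forskolin-driven signalling is measured in CHO cells carrying a CRE-controlled beta-lactamase reporter. Cells are stimulated with EC10 NKH 477 in the presence of titrated compound for 3 h at 37 °C, then loaded with CCF4 for 2 h at room temperature.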
HEK293 cAMP ctrl – raises cAMP in parental HEK293 cells, TSHR agonist counter-screen. parental HEK293 CNG cAMP sensor, membrane potential fluorescence. hit rate 2.5% among 73,000. Potency, µM (highest dose often 57.1 µM), without a hit: top-dose activation, hits mostly activators; active = well fitted activation curve with a large enough effect; inconclusive = small, poorly fitted or top-dose-only effect; inactive = no such curve, though single readings can be large or run the other way; also: % of control where 0% means no effect; nearly all actives have a fitted effect of over 55% in size
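Counterscreen for endogenous-receptor signalling: CNG-channel HEK 293 cells report cAMP rise by membrane depolarization. After 60 min dye equilibration with 100 uM RO 20-1724, compounds incubated 30 min before bottom-read fluorescence at 590 nm.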
Hsp90 Hop PPI – changes Hsp90-Hop TPR2A binding signal, up or down | hit rate 0.44% among 71,000 | Potency, µM (top dose mostly 57 µM), for inactives: top-dose activity change, negative = inhibition | AlphaScreen TPR2A-His6 binding biotin-Hsp90 C-terminal peptide; active = well fitted curve in either direction with a large enough effect; inconclusive = small, poorly fitted or top-dose-only effect, or another doubt; also: % is scaled to controls: 0 for no effect and ±100 for the full control effect
The depositor's hits bear a star; u = inconclusive; x = no result shown; [ ] = remark or other dose. Only some compounds are listed: those with a hit (about 3.5% of all), similar ones and a draw of the others. Potency is read from the fitted curve at half-maximal effect.

SMILES | IkB signaling | TSHR ag | CRE Fsk mod | HEK293 cAMP ctrl | Hsp90 Hop PPI
CCCC/C=C/C(NC(=O)C(C)(C)C)c1ccccc1 (stereo not drawn) | x | u | u | 25µM* | -7%
O=C1C2=C(Nc3ccccc3SC2c2ccco2)c2ccccc21 (stereo not drawn) | u | 2µM* | u | -23% | u
COc1ccc(-c2oc3ncn(CCN4CCOCC4)c(=N)c3c2-c2ccc(OC)cc2)cc1 | u | u | 0.25µM* | -33% | -10%
COc1c2ccoc2nc2c(OC)c(OCC(O)C(C)(C)O)ccc12 (stereo not drawn) | -3% | -19% | 19% | 9% | -5%
CCOc1ccc(S(=O)(=O)n2c(C)nc3ccccc32)cc1 | 0% | 9% | u | 13% | -4%[2.3 µM]
S=C(S)NCCN1CCNCC1 | -1%[11.4 µM] | -5%[11.4 µM] | -4%[7.6 µM] | 7%[11.4 µM] | 10%[11 µM]
CN(C)c1ncc2nc(-c3ccccc3)c(=O)n(Cc3ccc(F)cc3)c2n1 | 0%[11.4 µM] | u | u | 5µM* | 29%
Cc1cc(C)nc(SCc2ccc3nonc3c2)n1 | -2% | u | 18% | u | u
CCOC(=O)c1c(C)noc1CP(=O)(c1ccccc1)c1ccccc1 | 0% | u | 3% | 13µM* | 0%
CCOc1ccc(Br)cc1/C=N/O | 0% | u | u | 4µM* | -3%[11 µM]
Cc1cccc(CNC(=O)c2cnc3c(-c4cccc(C)c4)c(C)nn3c2C)c1 | -1% | x | x | x | x
C=CCn1c2ccccc2c2nnc(SCc3ccc4nonc4c3)nc21 | -2% | u | 1.6µM* | u | -1%
Fc1ccccc1COc1cccc(/C=N/n2cnnc2)c1 | 3% | u | 8% | 32µM* | -6%
c1ccc(-c2c3ccccc3nc3[nH]c4ccccc4c23)cc1 | x | u | u | 10µM* | 29%
COCC(=O)N1CCC[C@@]2(CCN(Cc3nccs3)C2)C1 | 1%[11.4 µM] | -1% | -2% | -1% | 2%
CCOC(=O)c1c(-c2ccc(C)cc2)csc1NC(=O)c1cc(=O)c2ccc(C)cc2o1 | -2% | x | x | x | x
CCOC(=O)c1cccc(NC(=O)CSc2nc3ccccc3c(=O)n2CCOC)c1 | 1% | u | 3.2µM* | u | -1%
O=P(O)(O)C(O)C(F)(F)C(F)(F)C(F)(F)C(F)F (stereo not drawn) | 1% | u | -5% | 4µM* | 0%
O=c1c2ccccc2nnn1CSc1nnc(COc2ccc(Cl)cc2)n1Cc1ccco1 | u | x | u | 27% | 4%
CCCCOc1ccccc1C1CC(=O)Nc2cc(C)c(C)cc21 (stereo not drawn) | 0% | x | x | x | x
CCOC(=O)c1cnc(SCC(=O)c2ccccc2)nc1N | 4% | 20% | u | 29% | -2%
N=c1c(C(=O)NCc2ccccc2)cc2c(=O)n3ccccc3nc2n1CCCN1CCOCC1 | -2% | -18% | u | 15% | -8%
CC(C)Cn1c(NCCN(C)C)nc2c1c(=O)[nH]c(=O)n2C | 5% | 2% | 2% | -4% | -4%
O=C(Nc1ccc(Cl)cc1)N1CCN(c2ccc3nnc(-c4ccc(F)cc4)n3n2)CC1 | -5% | u | x | 25µM* | x
COC(=O)CSc1nc2c(c(-c3ccco3)c1C#N)CCCC2 | 20% | -1% | -4% | 7% | -10%
SMILES | IkB signaling | TSHR ag | CRE Fsk mod | HEK293 cAMP ctrl | Hsp90 Hop PPI
CCNc1cc(=O)n(C)c(=O)n1C | 1% | 4% | 10µM* | -4% | 0%
CC1CCCC(C)N1C(=O)Cn1c(SCC(=O)NCc2ccc3c(c2)OCO3)nc2ccccc21 (stereo not drawn) | 2% | u | u | 16µM* | -4%
O=c1c2ccccc2nnn1CSc1nc2cc(Cl)ccc2c(=O)n1Cc1ccco1 | 2% | u | u | 2µM* | -2%
O=C(Nc1cccc(F)c1)N1CC[C@@]2(CCCN(S(=O)(=O)c3ccccc3)C2)C1 | -1%[11.4 µM] | u | -7% | u | -2%
COc1ccc(CNc2ncncc2-c2c(C)noc2C)c(OC)c1 | 2%[11.4 µM] | 15% | 11% | 11% | -2%
Cc1ccccc1NC(=O)CSc1nc(-c2cccs2)nc2cc(=O)[nH]n12 | 0% | x | x | x | x
c1ccc(CNc2nc(-c3cccnc3)nc3ccccc23)cc1 | -1%[11.4 µM] | u | u | u | -1%
c1ccc(C2=Nn3c(nnc3-c3n[nH]c4c3CCC4)SC2)cc1 | 18% | 13% | u | 19% | -8%
OC[C@H]1NC[C@@H](O)[C@@H](O)[C@H]1O | 0% | 4% | 1% | 6% | -9%
Cc1ccc(-n2c(SCC(=O)N3CCc4ccccc43)nc3c([nH]c4ccccc43)c2=O)cc1 | -1% | x | x | x | x
COC(=O)[C@@H]1C[C@H]1[C@@H](NC(=O)OCc1ccccc1)c1ccccc1 | x | u | 9% | u | -3%
NC(N)=NC(N)=Nc1ccccc1 (tested in a mixture with another compound) | 0%[11.4 µM] | -2%[11.4 µM] | -6%[7.6 µM] | -1%[11.4 µM] | -3%[11 µM]
CN(C)Cc1ccccc1-c1nc(N(C)C)c2ccccc2n1 | -6%[11.4 µM] | u | 4µM* | 10µM* | -1%
CN(C)c1ncc2nc(-c3ccc(F)cc3)c(=O)n(C)c2n1 | -1%[11.4 µM] | 11% | 2.5µM* | 9% | -5%
CCNc1ncc2nc(CCc3ccccc3)c(=O)n(C)c2n1 | -2%[11.4 µM] | u | 13µM* | u | 9%
Clc1ccc(OCc2nn3c(C4CCCCC4)nnc3s2)c(Cl)c1 | 1% | u | u | 32µM* | -1%
CN(C)c1nc(-c2ccc3c(c2)OCO3)nc2ccccc12 | -4%[11.4 µM] | 22% | u | 12% | 1%
CCCc1nc(SCc2cccnc2)c2c(=O)n(C)c(=O)n(C)c2n1 | 4% | 23% | 4µM* | 19% | -6%
c1ccc(-c2oc3ncnc(NCCCN4CCOCC4)c3c2-c2ccccc2)cc1 | u | u | 2.5µM* | u | -16%
CCOC(=O)C1CCCN(C(=O)c2ccc3c(c2)N(Cc2cccc(Cl)c2)C(=O)c2ccccc2S3(=O)=O)C1 (stereo not drawn) | 0% | x | x | x | x
CCN1C(=O)C2(Nc3ccccc3-c3nc4ccccc4n32)c2cc(OC)ccc21 (stereo not drawn) | u | u | u | 7.9µM* | -10%
CCOC(=O)c1[nH]c(C)c(C(=O)N2CCc3ccccc32)c1C | 6% | u | 6.3µM* | u | 0%
Oc1cccc2ccc(SSc3ccc4cccc(O)c4n3)nc12 | 0%[11.4 µM] | 4%[11.4 µM] | -6%[7.6 µM] | 5%[11.4 µM] | -4%[11 µM]
Cc1cc(C)n(-c2nc(SCC(=O)NCC3CCCO3)c3c4c(sc3n2)CCCC4)n1 (stereo not drawn) | 1% | u | -30% | 25µM* | -9%
Cc1c(Cc2ccccc2)c(=O)oc2c(CN(C)C)c(O)c(Cl)cc12 | 0% | -16% | 10µM* | -5% | 3%
O=C1c2ccccc2-c2c1nc1c([n+]2[O-])CCCC1 | -1% | -3% | 2.5µM* | -5% | -2%

Source: PubChem BioAssay
